“And” between values parts separate entries of the source, which are not always exact repeats. Equal entries are not always repeated. Structures can show the parent of a compound that is named as a salt.
Experiments:
Experiment in all cases: cell viability relative to vehicle control; higher = less cytotoxic
Settings in all cases: 10 µM
K562 = system: K562
Procedure, shortened: (§1)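 Screening covered the Selleck bioactive, kinase and epigenetic probe libraries, less identity-inconsistent compounds, on CRISPR-edited mutant clones and isogenic wild-type clones of four leukaemia lines. Cells, at 2000 per well in 50 µL medium, received a single 10 µM acoustically dispensed dose. After 48 h the supernatant was removed and CellTiter-Glo luminescence was read. Viability was analysed in Genedata Screener as percent of the on-plate vehicle control.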

MARIMO = system: MARIMO
Procedure, shortened: as §1

MOLM14 = system: MOLM14
Procedure, shortened: as §1

OCI-AML2 = system: OCI-AML2
Procedure, shortened: as §1

SMILES | cell viability (K562; SRSF2 genotype: SRSF2 P95H/wt) | cell viability (K562; SRSF2 genotype: SRSF2 wt/wt) [%] | cell viability (MARIMO; SRSF2 genotype: SRSF2 P95H/wt) [%] | cell viability (MARIMO; SRSF2 genotype: SRSF2 wt/wt) [%] | cell viability (MOLM14; SRSF2 genotype: SRSF2 P95H/wt) [%] | cell viability (MOLM14; SRSF2 genotype: SRSF2 wt/wt) [%] | cell viability (OCI-AML2; SRSF2 genotype: P95H/wt) [%] | cell viability (OCI-AML2; SRSF2 genotype: wt/wt) [%]
CCCCCCCCCCCCCCCC(=O)OCC(O)C1OC(=O)C(O)=C1O [L-Ascorbyl 6-palmitate] | 103% and 102% | 98.7 | 107 | 121 | 106 | 109 | 103 | 106
CC1(C)S[C@@H]2[C@H](NC(=O)[C@H](C(=O)O)c3ccsc3)C(=O)N2[C@H]1C(=O)O [Ticarcillin sodium] | 95.6% and 98.8% | 104 | 101 | 95.7 | 96.3 | 101 | 98.2 | 89.6
O=C(c1ccccc1)C(O)O [Phenylglyoxal hydrate] | 95.7% and 96.9% | 104 | 86.3 | 86.1 | 67.8 | 66 | 81.6 | 100
CS(=O)(=O)OCCCCOS(C)(=O)=O [Busulfan (Myleran, Busulfex)] | 103% and 108% | 98.6 | 99.6 | 107 | 102 | 106 | 88.6 | 102
CC=Cc1cc(OC)c2c(c1)C(C)C(c1ccc(O)c(OC)c1)O2 (stereo not given) [Dehydrodiisoeugenol] | 90.2% and 91.2% | 90.4 | 89.4 | 95.5 | 83.3 | 97.8 | 75.8 | 78.8
CS(=O)(=O)N1CCc2c(-c3cnc(N)nc3)nc(N3CCOCC3)nc21 | 56.4% and 67% | 66.8 | 53.6 | 42.5 | 34.2 | 35.9 | 17.8 | 25.3
O=C1c2ccccc2-c2n[nH]c3cccc1c23 | 95% and 105% | 95.8 | 72.3 | 72 | 45 | 33.1 | 53.1 | 48.7
Cc1ncc(Cl)cc1NCc1ccc(C(=O)N[C@@H](CC2CCCC2)C(=O)NC2CC2)s1 | 82.9% and 83.4% | 82.1 | 76.2 | 94 | 65 | 66.1 | 72.9 | 71.3
O=C(/C=C/c1ccc(O)c(O)c1)O[C@@H]1C[C@](O)(C(=O)O)C[C@@H](O)[C@H]1O [Chlorogenic acid] | 102% and 109% | 99.4 | 99.4 | 108 | 104 | 102 | 99 | 102
CCCCCCCCc1ccc(CCC(N)(CO)CO)cc1 [Fingolimod (FTY720) HCl] | 0.63% | 0.58 | 0.4 | 0.42 | 0.4 | 0.39 | 0.36 | 0.44
O=C1CN2Cc3c(ccc(Cl)c3Cl)N=C2N1 [Anagrelide hydrochloride] | 94.6% and 89.8% | 108 | 84.1 | 96.4 | 83.4 | 93.4 | 101 | 110
CN1CCC[C@@H]1CCO[C@](C)(c1ccccc1)c1ccc(Cl)cc1 [Clemastine Fumarate] | 83.6% and 82.3% | 81.6 | 74.2 | 77.3 | 71.3 | 78.4 | 81.7 | 78.8
Cc1[nH]c(/C=C2\C(=O)Nc3ccccc32)c(C)c1CCC(=O)O [Orantinib (TSU-68, SU6668)] | 98.7% and 95.2% | 95.5 | 96.3 | 103 | 82 | 89.2 | 75.2 | 84.2
CC(=O)OCC1=C[C@@H]2OC(=O)C3=CO[C@@H](O[C@@H]4O[C@H](CO)[C@@H](O)[C@H](O)[C@H]4O)[C@H]1[C@@H]32 [Asperulosid] | 83.4% and 85.5% | 85.5 | 85.2 | 94.3 | 85 | 88 | 88.5 | 113
CC(=O)c1ccccc1O [2'-Hydroxyacetophenone] | 101% and 100% | 99.4 | 99.1 | 96.6 | 105 | 101 | 102 | 105
CC(=O)SCC(Cc1ccccc1)C(=O)NCC(=O)OCc1ccccc1 (stereo not given) [Racecadotril (Acetorphan)] | 108% and 106% | 103 | 98.3 | 99 | 106 | 105 | 118 | 102
Cc1cc(N2CCN([C@@H]3CN[C@H](C(=O)N4CCSC4)C3)CC2)n(-c2ccccc2)n1 [Teneligliptin hydrobromide] | 90.4% and 78% | 83.5 | 86.8 | 95.5 | 84.8 | 89 | 94.2 | 91.8
CC(C(=O)O)c1ccc(-c2ccccc2)c(F)c1 (stereo not given) [Flurbiprofen] | 107% and 105% | 103 | 106 | 99 | 104 | 105 | 108 | 102
O=C(O)C(=O)O [Oxalic acid] | 99% and 94.9% | 90 | 95.8 | 94.5 | 95.2 | 94.3 | 99.2 | 99.6
CN(C)CCN1C(=O)c2cccc3cc(N)cc(c23)C1=O [Amonafide] | 33.8% and 37.6% | 32.1 | 7.66 | 10.7 | 0.3 | 0.27 | 0.94 | 2.97

SMILES | cell viability (K562; SRSF2 genotype: SRSF2 P95H/wt) | cell viability (K562; SRSF2 genotype: SRSF2 wt/wt) [%] | cell viability (MARIMO; SRSF2 genotype: SRSF2 P95H/wt) [%] | cell viability (MARIMO; SRSF2 genotype: SRSF2 wt/wt) [%] | cell viability (MOLM14; SRSF2 genotype: SRSF2 P95H/wt) [%] | cell viability (MOLM14; SRSF2 genotype: SRSF2 wt/wt) [%] | cell viability (OCI-AML2; SRSF2 genotype: P95H/wt) [%] | cell viability (OCI-AML2; SRSF2 genotype: wt/wt) [%]
Cc1ccc(C(C)C)cc1 [p-Cymene] | 111% and 96.9% | 113 | 95.9 | 99.5 | 100 | 106 | 117 | 119
COc1cc2c(NC3CCN(C(C)C)CC3)nc(C3CCCCC3)nc2cc1OCCCN1CCCC1 | 5.7% and 1.99% | 3.43 | 1.5 | 1.11 | 0.34 | 0.42 | 0.27 | 0.2
O=C(c1ccc(Oc2ccccc2)cc1Cl)c1c[nH]c2ncnc(N[C@@H]3CC[C@@H](CO)OC3)c12 | 9.11% and 19% | 14.3 | 23.1 | 22.1 | 12.6 | 17 | 13.4 | 16.1
Oc1ccc2ccccc2c1N=Nc1ccc(N=Nc2ccccc2)cc1 [Solvent Red 23] | 83.7% and 81.2% | 82 | 82.6 | 90.8 | 76 | 85.3 | 75.3 | 78.7
COc1ccc(-c2ccc3cc(C(=O)O)ccc3c2)cc1C12CC3CC(CC(C3)C1)C2 [Adapalene] | 93.7% and 97.8% | 88.2 | 45.3 | 26.6 | 56.9 | 23.9 | 31.2 | 38.6
Cc1cc(NS(=O)(=O)c2ccc(N)cc2)no1 [Sulfamethoxazole] | 94.6% and 85.2% | 92.6 | 89.7 | 95.6 | 99.8 | 91.1 | 85.2 | 95.5
O=C1CCc2ccc(O)cc2N1 [7-Hydroxy-3,4-dihydrocarbostyril] | 110% and 104% | 102 | 105 | 112 | 107 | 103 | 101 | 107
COc1cc(N2CCC(N(C)C)CC2)ccc1Nc1ncc(Cl)c(Nc2ccccc2P(C)(C)=O)n1 | 41.2% and 62.9% | 34.2 | 34 | 27.2 | 1.15 | 3.56 | 4.59 | 12.3
Clc1ccc(CCC(Cn2ccnc2)Sc2c(Cl)cccc2Cl)cc1 (stereo not given) [Butoconazole nitrate] | 74.1% and 80.8% | 75.7 | 75.8 | 83.9 | 79.7 | 75.7 | 71.5 | 69.6
CC(CN(C)C)Oc1nc(Nc2cc3cccc(Cl)c3cn2)cnc1C#N (stereo not given) | 50.7% and 62.5% | 44.9 | 62.2 | 56.3 | 15.7 | 8.7 | 17 | 18.5
COc1ccc2[nH]c([S@@+]([O-])Cc3ncc(C)c(OC)c3C)nc2c1 [Esomeprazole sodium] | 98.5% and 100% | 94.4 | 98.8 | 99.8 | 97.4 | 90.9 | 96 | 91.8
Cc1cc(F)c(C(=O)Nc2cccc(-c3nncn3C(C)C)n2)cc1-n1cnc(C2CC2)c1 [Selonsertib (GS-4997)] | 78.6% and 86.2% | 82 | 57.1 | 72.1 | 63.5 | 68.5 | 49.5 | 62
O=C(O)C(O)Cc1ccc(O)c(O)c1 (stereo not given) [Sodium Danshensu] | 98.7% and 92.4% | 95.5 | 95.5 | 107 | 96.4 | 98.8 | 93.7 | 104
CCCCCC1=C(C)CCC1=O [Dihydrojasmone] | 105% | 108 | 101 | 106 | 107 | 105 | 106 | 115
C[N+]1(C)[C@@H]2CC[C@H]1C[C@@H](OC(=O)C(O)c1ccccc1)C2 (stereo not given in full) [Homatropine Methylbromide] | 103% and 100% | 101 | 106 | 114 | 102 | 104 | 92.9 | 105
C=C(C)[C@@H]1CC[C@]2(C(=O)O)CC[C@]3(C)[C@H](CC[C@@H]4[C@@]5(C)CC[C@H](O)C(C)(C)[C@@H]5CC[C@]43C)[C@@H]12 [Betulinic acid] | 72% and 77.2% | 80.1 | 82.3 | 51.4 | 86.7 | 89.3 | 61.9 | 65
O=S(=O)(c1cccc2cnccc12)N1CCCNCC1 [Fasudil HCl (HA-1077)] | 97.2% and 90.4% | 94 | 81.6 | 92.8 | 75 | 94.4 | 70.3 | 75.3
O=C(CCCCCN1C(=O)c2cccc3cccc(c23)C1=O)NO [Scriptaid] | 1.69% and 12.5% | 11.4 | 4.53 | 4.11 | 0.6 | 0.53 | 0.32 | 0.98
COC1=C2C[C@@H](C)C[C@H](OC)[C@H](O)[C@@H](C)/C=C(\C)[C@H](OC(N)=O)[C@@H](OC)/C=C\C=C(/C)C(=O)NC(=CC1=O)C2=O [Geldanamycin] | 15.4% and 22.8% | 24.4 | 26.4 | 19.1 | 1.24 | 1.11 | 1.59 | 10.6
C[C@@H]1O[C@@H](O[C@H]2[C@H](O[C@H]3CC[C@@]4(C)[C@@H](CC[C@]5(C)[C@@H]4CC=C4[C@@H]6CC(C)(C)CC[C@]6(C(=O)O)CC[C@]45C)[C@]3(C)CO)OC[C@H](O)[C@@H]2O)[C@H](O)[C@H](O)[C@H]1O | 33.7% and 24.8% | 40.6 | 71.8 | 74.1 | 39 | 45.4 | 45 | 48.8

Reference: the supplement of paper PMC10981050
